Among all 220,000 compounds or so, about 2,100 (0.95%) were called active.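 How the source made its calls: active means compounds that cut the binding signal by more than half at the single screening dose; inactive means the rest.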 The full list was thinned out, with actives kept by preference.
These compounds were tested against Induced myeloid leukemia cell differentiation protein Mcl-1 (Homo sapiens) (UniProt Q07820) (assay: disruptors of Mcl-1 and Bid BH3 peptide – biochemical, TR-FRET, 1536-well, primary screen (AID 1021;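 further: His-tagged Mcl-1 with europium anti-His antibody binding Bid BH3 peptide; 0% = Mcl-1 plus peptide wells and 100% = peptide-only wells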)). Conditions: TR-FRET Mcl-1/Bid-Dy647 peptide binding, at 21.7 µM, stronger effect = higher value.
Chain of Induced myeloid leukemia cell differentiation protein Mcl-1 (Homo sapiens) (Q07820 whole entry, looked up): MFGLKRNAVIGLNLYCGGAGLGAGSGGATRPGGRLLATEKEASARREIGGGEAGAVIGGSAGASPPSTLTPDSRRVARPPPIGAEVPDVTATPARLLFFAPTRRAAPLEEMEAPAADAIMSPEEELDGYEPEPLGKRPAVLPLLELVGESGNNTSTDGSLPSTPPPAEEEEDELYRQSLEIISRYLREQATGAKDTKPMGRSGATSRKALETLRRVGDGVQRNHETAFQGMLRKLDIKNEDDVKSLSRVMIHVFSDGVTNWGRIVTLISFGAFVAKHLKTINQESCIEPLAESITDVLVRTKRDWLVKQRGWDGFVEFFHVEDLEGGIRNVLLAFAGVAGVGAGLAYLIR
For `COc1ccc(Cl)cc1C(=O)NCc1cn(C)nc1C`, the inhibition was -17.2% (inactive). With `Cc1ccc(-c2nn(-c3cccc(F)c3)cc2CNCCc2ccncc2)o1` the inhibition was -20.2% (inactive). For `NC(=O)c1ccc(NC(=O)COC(=O)C(Cc2ccccc2)NC(=O)c2ccccc2)cc1` (stereo not given), the inhibition was -18.9% (inactive). For `CN(NC(=O)C1CC(=O)N(c2ccccc2)C1)C1=NS(=O)(=O)c2ccccc21` (stereo not given), the inhibition was -8.25% (inactive). With `CCNC(=O)NC(=O)C(C)OC(=O)C1CCN(S(=O)(=O)c2ccccc2F)CC1` (stereo not given) the inhibition was -21.6% (inactive). For `O=c1cc(C(F)(F)F)[nH]c(=O)n1C1CCCCC1`, the inhibition was -10.9% (inactive). For `CNC(=S)N1CCN(c2ccccn2)CC1`, the inhibition was -63.9% (inactive). `O=C(NC1CC1)C1=C[C@H](c2c[nH]c3ccccc23)C[C@H](OCc2ccc(CO)cc2)O1` was tested, and the inhibition was -70.3% (inactive). `Cc1cccc(N2Cc3ccccc3C2=NC(=O)c2ccc(Cl)nc2)c1` was tested, and the inhibition was -35.5% (inactive). In the case of `Cc1ccc(N2CCN(/N=C/c3cccs3)CC2)cc1`, the inhibition is reported as -7.6% (inactive). In the case of `CCN1C(=O)/C(=c2\s/c(=C3\Sc4ccccc4N3C)c(=O)n2C)N(C)C1=S`, the inhibition is reported as 79.2% (active). In the case of `CC(C)C[C@H](CO)Nc1nc(N(C)c2cccc(Cl)c2)c2ncn(C(C)C)c2n1`, the inhibition is reported as -56.4% (inactive). In the case of `Cc1cc(NC(=O)c2cccc(N3C(=O)CCC3=O)c2)no1`, the inhibition is reported as -19.2% (inactive). In the case of `COc1ccccc1C(=O)NNC(=O)c1ccc(NC(=O)c2ccccc2)cc1`, the inhibition is reported as -23.3% (inactive). In the case of `COc1ccc2nc(NC(=O)c3ccc(Br)s3)sc2c1`, the inhibition is reported as 4.41% (inactive). `Cc1cc(C)nc(Nc2ncn[nH]2)n1` was tested, and the inhibition was -30% (inactive). With `CC(Sc1nc2cc(Cl)ccc2s1)C(=O)Nc1ccc2c(c1)OCO2` (stereo not given) the inhibition was -1.87% (inactive). With `CCC(CC)C(=O)N1CC(=O)Nc2ccc(Br)cc2C1c1ccccc1` (stereo not given) the inhibition was -3.97% (inactive). For `COc1ccc(CN(C)C(=S)Nc2ccc(Cl)cc2Cl)cc1`, the inhibition was -35.5% (inactive). For `Cc1[nH]c2ccccc2c1/C=N\NC(=O)Cn1nnc(-c2ccccc2)n1`, the inhibition was 65.2% (active). `O=C(NNc1ccccc1Cl)C(O)(c1cccc(C(F)(F)F)c1)c1cccc(C(F)(F)F)c1` was tested, and the inhibition was 3.27% (inactive). `Cc1cccn2c(CN(C)C3CCCc4ccccc43)c(C(=O)N3CCOCC3)nc12` (stereo not given) was tested, and the inhibition was 54.6% (active). For `C=CCOc1ccc(/C=N/NC(=O)C(C)Sc2ccccn2)cc1OCC` (stereo not given), the inhibition was -8.6% (inactive). In the case of `CCOc1ccc(N=C2SC(C(=O)O)CC(=O)N2C)cc1` (stereo not given), the inhibition is reported as 3.39% (inactive). With `Cc1cccc(NC(=S)NC23CN4CN(CN(C4)C2)C3)c1` the inhibition was -75.3% (inactive). With `CC(=O)c1ccc(NC(=O)C(C)NCc2ccc(Cl)cc2)cc1` (stereo not given) the inhibition was 3.24% (inactive). With `O=C(NC1CCCCC1)N1CCc2[nH]c3ccccc3c2C1` the inhibition was -16.1% (inactive). For `O=C(COC(=O)c1cccc(Br)c1)Nc1cccc2c1C(=O)c1ccccc1C2=O`, the inhibition was 8.65% (inactive). In the case of `CCCCCC(=O)Nc1ccc(-c2cn3cccnc3n2)cc1`, the inhibition is reported as -4.56% (inactive). `COc1ccccc1C(=O)Nc1ccc(OCc2nnc3c4ccccc4c(C)nn23)cc1` was tested, and the inhibition was 59.8% (active). For `O=C(NCc1ccc2c(c1)OCO2)c1sccc1Br`, the inhibition was -8.46% (inactive). With `Cn1c2ccccc2c2cc(/C=C(\NC(=O)c3ccccc3)C(=O)NCC(=O)O)ccc21` the inhibition was -1.08% (inactive). In the case of `CCc1ccccc1N1CN(Cc2ccco2)CNC1=S`, the inhibition is reported as -26.9% (inactive). With `CCOC(=O)CNC(=O)CSc1nnc(-c2cccc(OC)c2)n1CC` the inhibition was -3.85% (inactive). `CC(=O)c1nnn(-c2ccc(Cl)cc2C#N)c1C` was tested, and the inhibition was 1.84% (inactive). In the case of `CCOC(=O)c1cc2c(=O)[nH]c(C(Cl)(Cl)Cl)nc2o1`, the inhibition is reported as 52% (active). With `N#Cc1c(NCCO)ccc([N+](=O)[O-])c1NCCO` the inhibition was -25.7% (inactive). `COc1cccc(OC)c1CN(C)C(=O)c1cnccc1C(F)(F)F` was tested, and the inhibition was -18.2% (inactive). For `CC(=O)NC(CC(=O)O)c1ccc(F)cc1` (stereo not given), the inhibition was -2.56% (inactive). `COC(=O)CN1C(=O)C(O)=C(C(C)=O)C1c1ccc([N+](=O)[O-])cc1` (stereo not given) was tested, and the inhibition was -31.9% (inactive). With `COCCCNc1nc2c(-c3cccc(C(F)(F)F)c3)nnn2c2ccccc12` the inhibition was -13.1% (inactive). `CCOC(=O)N1CCN(Cc2nc(Cc3cccc(C(F)(F)F)c3)no2)CC1` was tested, and the inhibition was -53% (inactive). For `Nc1nnc(SCC(=O)NC2CCCc3ccccc32)s1` (stereo not given), the inhibition was -21.1% (inactive). In the case of `Cc1ccc(-c2cc(C(=O)NCc3cn(C)nc3C)c3cc(Br)ccc3n2)cc1`, the inhibition is reported as 57.4% (active). With `COc1ccc(C2c3c(C)nn(-c4ccccc4)c3NC(=O)N2c2ccccc2)cc1` (stereo not given) the inhibition was 76.8% (active). `Fc1ccc(NC(=S)N2CCc3[nH]c4ccccc4c3C2)cc1` was tested, and the inhibition was -6.12% (inactive). For `COc1ccc(CNC2CCCCC2)cc1`, the inhibition was 64.1% (active). In the case of `Brc1ccc(CSc2ccc(-c3ccco3)nn2)cc1`, the inhibition is reported as -15.8% (inactive). `Cc1ccsc1/C=C1\SC(N2CCOCC2)=NC1=O` was tested, and the inhibition was -15.9% (inactive). `COc1ccc(OC)c(C2N(c3ccccn3)C(=O)C3CCCN32)c1` (stereo not given) was tested, and the inhibition was 51.8% (active). With `CCOc1cc(C(=O)OCC(=O)Nc2cccc(C)c2)ccc1OCC(=O)N1CCOCC1` the inhibition was -54% (inactive). In the case of `COc1cccc(/C=N/NC(=O)c2[nH]nc3c2CCc2ccccc2-3)c1O`, the inhibition is reported as 53.3% (active). `Cc1ccc(C)c(SCc2nc3sc(C(=O)O)c(C)c3c(=O)[nH]2)c1` was tested, and the inhibition was -24.1% (inactive). With `CCOc1ccc(NC(=O)c2cc(C)nc3ccccc23)cc1` the inhibition was -4.96% (inactive). In the case of `C#CCOCCOCCOCCNc1nc(N2CCN(C(=O)C(Cc3ccc(O)cc3)n3cc(C(N)CC(C)C)nn3)CC2)nc(N2CCN(C(=O)C(Cc3ccc(O)cc3)n3cc(C(N)C(C)CC)nn3)CC2)n1` (stereo not given), the inhibition is reported as -1.6% (inactive). In the case of `CCOC(=O)C(NC(=O)CC(C)C)(Nc1sc2c(c1C(N)=O)CCCC2)C(F)(F)F` (stereo not given), the inhibition is reported as -1.21% (inactive). With `COc1c(C=O)c(CCN(C)C(=O)c2ccc(F)cc2)cc2c1OCO2` the inhibition was 0.65% (inactive). For `C=CCn1c(COc2ccccc2)nnc1SCC(=O)NCC(=O)OCC`, the inhibition was -8.17% (inactive). With `COc1cc(OC)cc(C(=O)Nc2ccc(-c3nc4ccccc4o3)c(O)c2)c1` the inhibition was 70.7% (active). `NC1=NC(=O)S/C1=C\c1ccc(O)cc1` was tested, and the inhibition was -45.3% (inactive).

Reference: PubChem BioAssay AID1021 (Emory University Molecular Libraries Screening Center, 2008)
